Test results from ChEMBL document CHEMBL1961873, “Compounds: GSK PKIS; Assays: Nanosyn kinase panel” (2012).

What was measured:
[1] = molecular target: T1, Muscle, skeletal receptor tyrosine-protein kinase (Homo sapiens) (UniProt O15146); conditions: at 1 µM;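 further: reported value is the mean percent inhibition of MuSK kinase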
T1 sequence (whole entry): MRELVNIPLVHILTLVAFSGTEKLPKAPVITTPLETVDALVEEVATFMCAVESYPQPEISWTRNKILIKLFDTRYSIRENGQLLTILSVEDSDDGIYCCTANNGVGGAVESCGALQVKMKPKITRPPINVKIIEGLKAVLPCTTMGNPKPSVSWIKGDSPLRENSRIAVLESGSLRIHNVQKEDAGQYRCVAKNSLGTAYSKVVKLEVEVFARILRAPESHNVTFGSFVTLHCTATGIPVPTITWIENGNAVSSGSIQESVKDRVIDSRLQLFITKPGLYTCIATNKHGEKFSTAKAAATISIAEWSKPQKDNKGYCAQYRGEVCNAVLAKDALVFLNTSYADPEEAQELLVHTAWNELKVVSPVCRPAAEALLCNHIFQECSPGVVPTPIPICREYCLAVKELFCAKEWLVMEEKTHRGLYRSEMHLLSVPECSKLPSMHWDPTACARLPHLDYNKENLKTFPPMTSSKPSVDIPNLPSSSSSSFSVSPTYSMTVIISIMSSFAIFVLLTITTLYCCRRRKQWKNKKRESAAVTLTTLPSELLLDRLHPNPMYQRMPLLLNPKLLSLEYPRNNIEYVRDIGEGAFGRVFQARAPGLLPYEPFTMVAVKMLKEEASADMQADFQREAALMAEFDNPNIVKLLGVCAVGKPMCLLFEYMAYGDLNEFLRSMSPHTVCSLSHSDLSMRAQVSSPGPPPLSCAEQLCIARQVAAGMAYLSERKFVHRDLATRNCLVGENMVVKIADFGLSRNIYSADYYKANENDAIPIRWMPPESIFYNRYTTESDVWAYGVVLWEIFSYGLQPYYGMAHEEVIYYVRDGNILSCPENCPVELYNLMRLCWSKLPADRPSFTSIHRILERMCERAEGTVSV

[2] = molecular target: Platelet-derived growth factor receptor alpha (Homo sapiens) (UniProt P16234); conditions: at 0.1 µM
[3] = molecular target: Platelet-derived growth factor receptor alpha (Homo sapiens) (UniProt P16234); conditions: at 1 µM
[4] = tested on: Platelet-derived growth factor receptor alpha (Homo sapiens), P16234 [D842V]; conditions: at 0.1 µM
[5] = tested on: Platelet-derived growth factor receptor alpha (Homo sapiens), P16234 [D842V]; conditions: at 1 µM
[6] = tested on: Platelet-derived growth factor receptor alpha (Homo sapiens), P16234 [T674I]; conditions: at 0.1 µM
[7] = tested on: Platelet-derived growth factor receptor alpha (Homo sapiens), P16234 [T674I]; conditions: at 1 µM
[8] = tested on: Platelet-derived growth factor receptor alpha (Homo sapiens), P16234 [V561D]; conditions: at 0.1 µM
[9] = tested on: Platelet-derived growth factor receptor alpha (Homo sapiens), P16234 [V561D]; conditions: at 1 µM
[10] = molecular target: Platelet-derived growth factor receptor beta (Homo sapiens) (UniProt P09619); conditions: at 0.1 µM
[11] = molecular target: Platelet-derived growth factor receptor beta (Homo sapiens) (UniProt P09619); conditions: at 1 µM
[12] = molecular target: Tyrosine-protein kinase FRK (Homo sapiens) (UniProt P42685); conditions: at 0.1 µM
[13] = molecular target: Tyrosine-protein kinase FRK (Homo sapiens) (UniProt P42685); conditions: at 1 µM
[14] = molecular target: Protein-tyrosine kinase 2-beta (Homo sapiens) (UniProt Q14289); conditions: at 0.1 µM
[15] = molecular target: Protein-tyrosine kinase 2-beta (Homo sapiens) (UniProt Q14289); conditions: at 1 µM
[16] = molecular target: Proto-oncogene tyrosine-protein kinase receptor Ret (Homo sapiens) (UniProt P07949); conditions: at 0.1 µM
[17] = molecular target: Proto-oncogene tyrosine-protein kinase receptor Ret (Homo sapiens) (UniProt P07949); conditions: at 1 µM
[18] = tested on: Proto-oncogene tyrosine-protein kinase receptor Ret (Homo sapiens), P07949 [V804L]; conditions: at 0.1 µM
[19] = tested on: Proto-oncogene tyrosine-protein kinase receptor Ret (Homo sapiens), P07949 [V804L]; conditions: at 1 µM
[20] = tested on: Proto-oncogene tyrosine-protein kinase receptor Ret (Homo sapiens), P07949 [Y791F]; conditions: at 0.1 µM

Proto-oncogene tyrosine-protein kinase receptor Ret (Homo sapiens), P07949 [V804L], sequence (P07949 whole entry V804L): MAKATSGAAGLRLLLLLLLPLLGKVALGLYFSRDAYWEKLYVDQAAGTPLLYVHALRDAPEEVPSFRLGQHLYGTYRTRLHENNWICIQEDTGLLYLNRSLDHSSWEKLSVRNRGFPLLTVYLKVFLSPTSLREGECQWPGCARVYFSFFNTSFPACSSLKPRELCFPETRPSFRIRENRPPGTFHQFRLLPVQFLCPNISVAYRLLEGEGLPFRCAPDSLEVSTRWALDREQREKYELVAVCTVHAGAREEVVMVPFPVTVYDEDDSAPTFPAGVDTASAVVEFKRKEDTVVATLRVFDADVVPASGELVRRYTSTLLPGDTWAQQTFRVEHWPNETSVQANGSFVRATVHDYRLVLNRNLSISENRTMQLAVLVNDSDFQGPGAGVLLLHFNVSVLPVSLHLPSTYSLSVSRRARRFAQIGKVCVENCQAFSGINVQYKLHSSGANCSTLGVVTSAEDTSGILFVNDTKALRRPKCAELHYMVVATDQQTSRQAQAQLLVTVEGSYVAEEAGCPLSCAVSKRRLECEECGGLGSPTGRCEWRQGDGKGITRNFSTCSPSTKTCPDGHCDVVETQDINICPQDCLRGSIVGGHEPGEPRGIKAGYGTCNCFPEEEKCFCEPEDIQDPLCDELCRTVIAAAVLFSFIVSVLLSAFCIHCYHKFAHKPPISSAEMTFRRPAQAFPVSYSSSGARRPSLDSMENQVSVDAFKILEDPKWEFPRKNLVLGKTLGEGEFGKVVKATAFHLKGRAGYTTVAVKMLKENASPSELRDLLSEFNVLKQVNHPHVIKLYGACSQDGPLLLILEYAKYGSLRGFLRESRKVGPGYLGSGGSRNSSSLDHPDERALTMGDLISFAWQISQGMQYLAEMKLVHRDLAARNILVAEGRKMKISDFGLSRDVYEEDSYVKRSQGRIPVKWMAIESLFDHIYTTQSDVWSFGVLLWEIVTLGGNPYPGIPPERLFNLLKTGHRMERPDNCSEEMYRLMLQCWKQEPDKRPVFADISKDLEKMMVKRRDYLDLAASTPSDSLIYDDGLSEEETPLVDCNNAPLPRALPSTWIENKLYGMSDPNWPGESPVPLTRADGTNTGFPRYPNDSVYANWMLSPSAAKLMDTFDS
Platelet-derived growth factor receptor alpha (Homo sapiens), P16234 [T674I], sequence (P16234 whole entry T674I): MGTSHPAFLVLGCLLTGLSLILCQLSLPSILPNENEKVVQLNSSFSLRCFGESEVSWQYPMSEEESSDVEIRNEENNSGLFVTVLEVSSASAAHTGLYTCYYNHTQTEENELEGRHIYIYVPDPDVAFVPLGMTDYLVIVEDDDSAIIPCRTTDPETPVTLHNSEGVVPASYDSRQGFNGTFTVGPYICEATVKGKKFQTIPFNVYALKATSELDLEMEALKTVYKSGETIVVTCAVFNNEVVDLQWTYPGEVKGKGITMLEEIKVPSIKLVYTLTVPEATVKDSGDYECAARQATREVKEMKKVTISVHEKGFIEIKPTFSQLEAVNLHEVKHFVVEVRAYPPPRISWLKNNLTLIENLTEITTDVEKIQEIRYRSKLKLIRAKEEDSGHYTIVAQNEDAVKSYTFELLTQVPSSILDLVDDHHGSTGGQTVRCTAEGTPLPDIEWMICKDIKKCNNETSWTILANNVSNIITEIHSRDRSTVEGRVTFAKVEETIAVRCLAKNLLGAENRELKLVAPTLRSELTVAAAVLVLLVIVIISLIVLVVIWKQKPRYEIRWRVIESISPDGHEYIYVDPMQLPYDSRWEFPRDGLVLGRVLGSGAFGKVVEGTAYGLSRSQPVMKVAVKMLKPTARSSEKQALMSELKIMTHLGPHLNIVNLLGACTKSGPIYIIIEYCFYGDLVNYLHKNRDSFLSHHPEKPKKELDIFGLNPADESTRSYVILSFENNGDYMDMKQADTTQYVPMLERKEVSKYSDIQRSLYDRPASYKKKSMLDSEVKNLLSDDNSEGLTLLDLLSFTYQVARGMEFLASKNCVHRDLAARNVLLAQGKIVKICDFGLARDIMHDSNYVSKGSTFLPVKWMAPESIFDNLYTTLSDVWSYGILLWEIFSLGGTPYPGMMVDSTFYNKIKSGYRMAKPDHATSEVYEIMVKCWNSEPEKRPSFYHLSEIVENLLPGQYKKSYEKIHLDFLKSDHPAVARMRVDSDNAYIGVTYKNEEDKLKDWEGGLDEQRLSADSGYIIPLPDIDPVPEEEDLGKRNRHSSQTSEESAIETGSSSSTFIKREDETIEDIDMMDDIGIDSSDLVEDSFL
Proto-oncogene tyrosine-protein kinase receptor Ret (Homo sapiens), sequence (P07949 whole entry): as the sequence (P07949 whole entry V804L) above, with L804V counted along it
Platelet-derived growth factor receptor alpha (Homo sapiens), P16234 [V561D], sequence (P16234 whole entry V561D): as the sequence (P16234 whole entry T674I) above, with V561D, I674T counted along it
Tyrosine-protein kinase FRK (Homo sapiens), sequence (P42685 whole entry): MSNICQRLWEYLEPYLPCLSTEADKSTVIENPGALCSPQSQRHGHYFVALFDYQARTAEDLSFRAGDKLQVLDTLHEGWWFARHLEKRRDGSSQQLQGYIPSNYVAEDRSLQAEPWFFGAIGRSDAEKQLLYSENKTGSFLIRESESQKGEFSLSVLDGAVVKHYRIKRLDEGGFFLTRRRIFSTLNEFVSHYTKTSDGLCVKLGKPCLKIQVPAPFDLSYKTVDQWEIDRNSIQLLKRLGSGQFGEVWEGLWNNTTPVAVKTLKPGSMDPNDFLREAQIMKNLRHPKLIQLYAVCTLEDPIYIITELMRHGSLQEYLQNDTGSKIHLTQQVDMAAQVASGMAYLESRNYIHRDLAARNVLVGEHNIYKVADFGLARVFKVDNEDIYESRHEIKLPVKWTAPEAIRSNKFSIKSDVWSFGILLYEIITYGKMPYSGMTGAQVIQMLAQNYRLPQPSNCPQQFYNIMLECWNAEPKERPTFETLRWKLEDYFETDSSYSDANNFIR

| SMILES | inhibition [1] [%] | inhibition [2] [%] | inhibition [3] [%] | inhibition [4] [%] | inhibition [5] [%] | inhibition [6] [%] | inhibition [7] [%] | inhibition [8] [%] | inhibition [9] [%] | inhibition [10] [%] | inhibition [11] [%] | inhibition [12] [%] | inhibition [13] [%] | inhibition [14] [%] | inhibition [15] [%] | inhibition [16] [%] | inhibition [17] [%] | inhibition [18] [%] | inhibition [19] [%] | inhibition [20] [%] |
| --- | --- | --- | --- | --- | --- | --- | --- | --- | --- | --- | --- | --- | --- | --- | --- | --- | --- | --- | --- | --- |
| O=C(Nc1n[nH]c2nc(-c3ccco3)ccc12)C1CC1 | 7.97 | 6.36 | 10.6 | 3.54 | 6.18 | 4.27 | 6.36 | 3.66 | 7.73 | 1.45 | 5.96 | 0.93 | 1.05 | 1.43 | 0.04 | 8.2 | 9.6 | 4.51 | 8.22 | 4.94 |
| CCS(=O)(=O)c1ccc(OC)c(Nc2ncc(-c3cccc(-c4ccccc4F)c3)o2)c1 | 5.48 | 10.8 | 49.7 | 6.19 | 32.1 | 3.61 | 6.31 | 18.5 | 60.4 | 17.1 | 63.6 | 0.61 | 11.7 | 7.79 | 0.8 | 15.4 | 54.4 | 3.52 | 9.78 | 10.1 |
| COc1cc2ncn(-c3cc(OCc4ccccc4C(F)(F)F)c(C(C)=O)s3)c2cc1OC | 3.03 | 10.4 | 31.8 | 3.21 | 13.8 | 5.42 | 13.4 | 3.99 | 19.7 | 8.96 | 21.5 | 0.97 | 2.94 |  |  | 4.62 | 5.58 | 5.33 | 9.72 | 7.72 |
| FC(F)(F)c1cccc(Nc2nccc(-c3cnn4nc(-c5ccccc5)ccc34)n2)c1 | 0.42 | 7.91 | 42.6 | 4.44 | 33.6 | 3.36 | 9.98 | 6.8 | 39.2 | 7.48 | 37.1 | 1.24 | 0.8 | -1 | 7.77 | 0.18 | 2.88 | 3.76 | 4.5 | 3.91 |
| c1ccc(-c2n[nH]cc2-c2ccnc(-c3ccc(OCCN4CCOCC4)cc3)c2)nc1 | 9.04 | 20.1 | 58.7 | 18.6 | 71 | 5.25 | -0.97 | 11.7 | 55.5 | 16.2 | 52.2 | 2.08 | 0.63 | -9.86 | 0.28 | 8.77 | 11.1 | 6.56 | 4.32 | 10 |
| CCS(=O)(=O)c1ccc(OC)c(Nc2ncc(-c3ccccc3Cl)o2)c1 | 8.58 | 5.6 | 16.2 | 1.1 | 4.35 | 0.38 | 5.02 | 2.97 | 15.1 | 4.1 | 28 | 0.68 | 4.99 | 6.54 | 45.2 | 4 | 8.62 | 3.06 | 21.2 | 2.23 |
| NS(=O)(=O)c1ccc(N/N=C2\C(=O)Nc3ccc(-c4cnco4)cc32)cc1 | 18.5 | 13.9 | 49.8 | 6.86 | 40.8 | 1.96 | 13.9 | 8.44 | 46.8 | 12.1 | 50.4 | 1.59 | 1.95 | 9.59 | 19.7 | 7.98 | 29 | 15 | 54 | 8.71 |
| Cc1ccc(C(=O)NC(C)C)cc1-c1ccc(C(=O)NCC2CC2)cc1 | -2.53 | 0.96 | 2.31 | 2.27 | 2.56 | 1.13 | 4.14 | 1.87 | 2.98 | 0.76 | 2.4 | 0.01 | -0.89 | -7.76 |  | 2.09 | 0.64 | -0.26 | -0.17 | -0.71 |
| NS(=O)(=O)c1ccc(Nc2cc(-c3ccc(O)c(F)c3)n[nH]2)cc1 | 41 | 17 | 61.5 | 4.48 | 39.5 | 11.1 | 73.5 | 33.2 | 68.3 | 11.8 | 53.4 | -1.68 | 0.93 | -2.28 | -1.9 | 11.3 | 55 | 10.6 | 47.6 | 14.1 |
| COc1ccc2ncn(-c3cc(O[C@H](C)c4ccccc4Cl)c(C(N)=O)s3)c2c1 | 15 | 10.4 | 23.1 | 2.8 | 11.8 | 0.85 | 9.98 | 4.37 | 16.6 | 5.46 | 18.7 | 3.26 | 4.73 | 6.17 | 9.58 |  | 9.64 | 2.37 | 7.27 | 5.2 |
| Cc1nnc(-c2ccc(C)c(-c3ccc(C(=O)NCc4ccc(Cl)cc4)cc3)c2)o1 | 0.1 | 4.51 | 8.84 | 3.25 | 2.53 | 6.19 | 6 | 1.34 | 2 | 1.36 | 3.27 | 1.52 | 2.43 | 6.59 | 10.6 | 8.83 | 2.3 | 2.03 | 2.91 | 1.1 |
| Cc1ccc(NC(=O)c2ccoc2)cc1-c1ccc(C(=O)NCC2CC2)cc1 | 1.19 | 3.05 | 4.97 | 0.3 | 0.74 | 0.22 | 4.2 | 0.35 | 1 | 1.42 | -0.8 | 0.1 | 2.51 | 0.3 | -0.07 | 5.24 | 0.04 | 1.71 | 2.38 | 1.45 |
| CCC(=O)Nc1ccc(C)c(-c2ccc(C(=O)NCC3CC3)cc2)c1 | 0.72 | 3.2 | 11.6 | 2.61 | 3.14 | 3.93 | 4.6 | 4.95 | 3.77 | -0.7 | 0.71 | 2.5 | 2.55 | 11.8 | 6.44 | 7.45 | 6.85 | 1.64 | 2.22 | 4.76 |
| CN(C)CCCNc1nccc(-c2c(-c3ccc(F)cc3)nn3cc(C(F)(F)F)ccc23)n1 | 12.5 | 12.9 | 18.6 | 3.3 | 4.77 | 9.27 | 4.87 | 0.27 | 5.89 | 6.34 | 14.1 | -0.09 | 1.37 | -1.38 | 1.42 | 7.28 | 10.8 | 8.31 | 21.7 | 10.9 |
